This is an account of results in PubChem BioAssay (NCI).

Each structure is given as a SMILES string. Compounds without any hit were thinned out: in the full panel of roughly 83,000, 20% have a hit.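 Growth was measured after 48 h exposure to one concentration of compound in 96-well plates. Values under 10 count as active.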 A number with no mark means an inactive call. Calls of active or inactive are those of the source.

Some test systems named below: SR leukemia; RPMI-8226 leukemia; OVCAR-8 ovarian; OVCAR-5 ovarian; OVCAR-4 ovarian; SK-OV-3 ovarian; IGROV1 ovarian; OVCAR-3 ovarian; HS 578T breast; NCI/ADR-RES ovarian; T-47D breast; BT-549 breast; MDA-MB-435 melanoma; SW-620 colon; MCF7 breast; HCT-116 colon; HCC-2998 colon; KM12 colon.
Holding throughout (assay): NCI-60 one-dose screen, 48 h (100 = growth as untreated, 0 = no growth, -100 = all killed)
What all share (details): 10 µM unless noted

As to `CC1(C)CC2=C3C=C[C@@H]4[C@@]5(C)CCC(=O)C(C)(C)[C@@H]5CC[C@@]4(C)[C@]3(C)CC[C@@]2(C(=O)O)CC1=O`, the growth in the assay with SR leukemia is 71.7%; with RPMI-8226 leukemia it was 31.8%; with OVCAR-8 ovarian, 89.6%; in the assay with OVCAR-5 ovarian, 93.2%; with OVCAR-4 ovarian, 64.5%; in the assay on SK-OV-3 ovarian it was 84.3%. Besides, the growth was 85.3% with IGROV1 ovarian; 60.1% with OVCAR-3 ovarian; 95.6% in the assay with HS 578T breast; 93.5% in the assay on NCI/ADR-RES ovarian; 74.4% in the assay on T-47D breast; 41.5% with BT-549 breast. Besides, the growth in the assay on MDA-MB-435 melanoma is 49.4%; in the assay with SW-620 colon it was 66.9%; with MCF7 breast it was 57.3%; in the assay with HCT-116 colon, 64.6%; with HCC-2998 colon it was 84.3%; with KM12 colon, 78.3%.
Regarding `OCCCC1CCN(C(Cc2ccccc2)c2ccccc2)CC1` (stereo unspecified), the growth is 120% in the assay with SR leukemia; 98.3% with RPMI-8226 leukemia; 98.5% with OVCAR-8 ovarian; 60.2% with OVCAR-5 ovarian; 92.3% in the assay on OVCAR-4 ovarian; 84.9% in the assay on SK-OV-3 ovarian. Also, the growth in the assay on IGROV1 ovarian was 96.8%; with OVCAR-3 ovarian, 89.2%; with HS 578T breast, 101%; in the assay with NCI/ADR-RES ovarian, 93.9%; with T-47D breast, 56.9%; in the assay with BT-549 breast, 79.8%. Moreover, the growth was 96.4% with MDA-MB-435 melanoma; 107% with SW-620 colon; 94.6% with MCF7 breast; 83.9% in the assay on HCT-116 colon; 94.4% in the assay on HCC-2998 colon; 94.7% in the assay on KM12 colon.
As to `C[C@@H]1CCC[C@H]1CC(N)C(=O)O` (stereo partly specified), the growth with SR leukemia is 108%; with RPMI-8226 leukemia it was 103%; with OVCAR-8 ovarian, 106%; with OVCAR-5 ovarian, 105%; with OVCAR-4 ovarian, 105%; with SK-OV-3 ovarian, 113%. The growth with IGROV1 ovarian was 114%; in the assay on OVCAR-3 ovarian, 117%; in the assay on HS 578T breast, 103%; with NCI/ADR-RES ovarian, 104%; with T-47D breast, 106%; in the assay on BT-549 breast, 106%. In addition, the growth is 98.6% in the assay with MDA-MB-435 melanoma; 102% in the assay on SW-620 colon; 91.7% with MCF7 breast; 95.7% in the assay on HCT-116 colon; 103% in the assay with HCC-2998 colon; 106% in the assay with KM12 colon.
Regarding `O=C(Nc1nn(-c2ccc(Cl)cc2Cl)nc1-c1ccccc1)c1ccccc1`, the growth in the assay with SR leukemia is 46%; with RPMI-8226 leukemia, 75.7%; in the assay with OVCAR-8 ovarian, 103%; in the assay with OVCAR-5 ovarian, 92%; in the assay with OVCAR-4 ovarian, 106%; in the assay with SK-OV-3 ovarian, 117%. Moreover, the growth is 95% with IGROV1 ovarian; 90.7% with OVCAR-3 ovarian; 105% in the assay on HS 578T breast; 106% in the assay on NCI/ADR-RES ovarian; 103% in the assay with T-47D breast; 119% in the assay on BT-549 breast. Besides, the growth with MDA-MB-435 melanoma is 95.3%; in the assay on SW-620 colon, 105%; in the assay on MCF7 breast it was 105%; in the assay with HCT-116 colon it was 84.3%; with HCC-2998 colon, 108%; in the assay on KM12 colon, 80.8%.
Take `CCN(CC)c1ccc(/C=C/C(=O)c2ccc(Nc3nc(Nc4ccccc4)nc(Nc4ccccc4)n3)cc2)cc1`: the growth in the assay on SR leukemia is 39%; in the assay with RPMI-8226 leukemia, -23.6% (active); in the assay with OVCAR-8 ovarian, 43.8%; in the assay on OVCAR-5 ovarian, 71.3%; in the assay on OVCAR-4 ovarian, 58.5%; in the assay with SK-OV-3 ovarian, 77.4%. Besides, the growth was 47.8% in the assay on IGROV1 ovarian; 46.5% with OVCAR-3 ovarian; 26.2% in the assay with HS 578T breast; 39.1% in the assay with NCI/ADR-RES ovarian; 12.3% in the assay with T-47D breast; 52.1% with BT-549 breast. Further, the growth was 51.4% in the assay with MDA-MB-435 melanoma; 70.3% in the assay on SW-620 colon; 29.2% with MCF7 breast; 50.2% in the assay with HCT-116 colon; 66.5% in the assay on HCC-2998 colon; 45.4% in the assay on KM12 colon.
With `CCOC(=O)CSc1ncnc2c1c(-c1ccccc1)c(-c1ccccc1)n2-c1ccc(C)cc1`, the growth was 80.4% in the assay on SR leukemia; 37.8% in the assay on RPMI-8226 leukemia; 54.5% with OVCAR-8 ovarian; 93.8% in the assay on OVCAR-5 ovarian; 80.4% in the assay on OVCAR-4 ovarian; 56% in the assay with SK-OV-3 ovarian. Also, the growth in the assay with IGROV1 ovarian was 79.9%; with OVCAR-3 ovarian, 66.4%; with HS 578T breast, 81.7%; with NCI/ADR-RES ovarian it was 98.4%; with T-47D breast, 9.51% (active); in the assay on BT-549 breast it was 61.8%. In addition, the growth in the assay with MDA-MB-435 melanoma was 74.2%; in the assay on SW-620 colon, 81.2%; in the assay with MCF7 breast it was 52.5%; in the assay on HCT-116 colon, 53.5%; in the assay on HCC-2998 colon, 75.8%; in the assay on KM12 colon, 50.2%.
Regarding `CC(C)c1ccc(COCc2cc(CN3CCCC3)c(O)c3ncccc23)cc1`, the growth in the assay with SR leukemia is -6.27% (active); in the assay on RPMI-8226 leukemia, -21.4% (active); in the assay on OVCAR-8 ovarian it was -10.8% (active); in the assay on OVCAR-5 ovarian, 32.8%; with OVCAR-4 ovarian, -6.36% (active); with SK-OV-3 ovarian it was -16.4% (active). Further, the growth in the assay with IGROV1 ovarian is 9.42% (active); in the assay with OVCAR-3 ovarian, -34.2% (active); in the assay with HS 578T breast, 41.6%; in the assay with NCI/ADR-RES ovarian it was -51.2% (active); in the assay on T-47D breast, -7.55% (active); with BT-549 breast, 13.1%. The growth is 20.2% in the assay on MDA-MB-435 melanoma; 3.8% (active) in the assay with SW-620 colon; 7.67% (active) with MCF7 breast; 5.58% (active) with HCT-116 colon; 14.6% in the assay on HCC-2998 colon; 14.1% in the assay on KM12 colon.
